{"source": "PubChem BioAssay AID651814", "about": "(National Center for Advancing Translational Sciences (NCATS), 2012)", "note": "Hit rate of the full screen: of about 2,100 compounds, about 590 (28%) were called active. Inconclusive results (about 42%) are left out. This is one part of the list. A number with no mark means an inactive call. Calls come from the whole dose curve; as a rule, active = well fitted inhibition curve with a large enough effect; inconclusive = small, poorly fitted or top-dose-only effect; inactive = flat fitted curve, though single readings scatter. Potency is the fitted concentration of half-maximal effect."}
{"biological_target": "DNA dC->dU-editing enzyme APOBEC-3F (Homo sapiens) (UniProt Q8IUX4)", "sequence (Q8IUX4 whole entry, looked up)": "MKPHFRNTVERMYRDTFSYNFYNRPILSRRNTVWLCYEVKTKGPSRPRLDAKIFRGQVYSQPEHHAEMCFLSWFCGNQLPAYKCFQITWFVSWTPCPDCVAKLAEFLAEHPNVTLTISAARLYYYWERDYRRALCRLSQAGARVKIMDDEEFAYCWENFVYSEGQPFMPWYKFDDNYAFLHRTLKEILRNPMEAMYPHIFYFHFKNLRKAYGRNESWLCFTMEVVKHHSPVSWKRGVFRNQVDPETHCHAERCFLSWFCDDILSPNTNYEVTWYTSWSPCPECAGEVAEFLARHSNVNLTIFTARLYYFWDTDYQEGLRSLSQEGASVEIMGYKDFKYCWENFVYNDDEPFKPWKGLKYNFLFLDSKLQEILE", "assay": "qHTS for inhibitors of Vif-A3F interactions: Cherry picks; note: nearly all actives have a fitted effect of over 70% in size;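 for max response: % of control where 0% means no effect; active compounds raise eYFP fluorescence by blocking Vif-driven A3F loss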", "conditions": "HeLa A3F-eYFP + Vif (tagged APOBEC3F with the HIV-1 protein that degrades it), eYFP fluorescence, 24 h", "source_text": "The recent discovery and characterization of host restriction factors, which provide a potent defense to invading retroviruses, has provided new targets for antiviral drug development. APOBEC3G (A3G) and APOBEC3F (A3F) are potent cytidine deaminases that block HIV-1 replication; HIV-1 expresses the Vif protein, which counteracts A3G and A3F by binding to them and inducing their proteasomal degradation. The Vif-A3G and Vif-A3F interactions provide two potential targets for development of small molecules which can interfere with the ability of Vif to degrade A3G or A3F. […] To identify inhibitors that can interfere with Vif mediated degradation of A3G and A3F, we have developed Hela cell lines that stably express A3G or A3F tagged with eYFP at the C-terminal end (A3G-eYFP or A3F-eYFP, respectively) and Vif. In the absence of an inhibitor, Vif induces degradation of A3G-eYFP and A3F-eYFP, and the cells are not fluorescent. In the presence of an inhibitor, it is expected that Vif will be unable to degrade A3G-eYFP and/or A3F-eYFP, resulting in an increase in yellow fluorescence. In this assay, Vif A3F was screened against the cherry picks ordered from the MLSMR. NIH Chemical Genomics Center [NCGC] NIH Molecular Libraries Probe Centers Network [MLPCN] MLPCN Grant: MH093245 Assay Submitter (PI): Vinay Pathak, National Cancer Institute\nA3F-Vif cells were harvested from T225 flask and resuspended in phenol free OPTI-MEM medium with 5% FBS. Then 5 uL of 140,000 cells/mL resuspended cells was dispensed into each well of low base Aurora COC 1,536-well plates (black walled, clear bottom) using a Multidrop Combi dispenser. After overnight culture at 37 deg C with 5% CO2, a total of 23 nL of compounds at 5 selected concentrations from the NPC or positive control (2 mM stock of MG132) in DMSO was transferred to each well of the assay plate using a pintool (Kalypsys, San Diego, CA), and the plates were further incubated at 37 deg C with 5% CO2 for 24 hours. After that, the plates were measured on Acumen Explorer (TTP Lab Tech). The fluorescence was detected by 488 nm/Ex and […].", "units": {"max response": "%"}}
{"smiles": "COc1cc(C2C(C#N)=C(N)Oc3cc(O)ccc32)cc(OC)c1OC", "note": "(stereo not drawn)", "Potency": "1.98 µM (active)"}
{"smiles": "Nc1ccc2c3c(cccc13)-c1ccccc1-2", "Potency": "4.11 µM (active)"}
{"smiles": "CN1C(=O)/C(=C\\c2ccc(N3CCCCC3)o2)C(=O)NC1=S", "Potency": "14 µM (active)"}
{"smiles": "Cc1ccccc1-n1c(/C=C/c2ccc(N(C)C)cc2)nc2ccccc2c1=O", "Potency": "3.26 µM (active)"}
{"smiles": "CC(C)c1ccc(N2C(=O)NC(=O)/C(=C\\C=C\\c3ccco3)C2=O)cc1", "Potency": "17.7 µM (active)"}
{"smiles": "O=C(Cc1ccccc1)c1ccccn1", "Potency": "17.7 µM (active)"}
{"smiles": "CCN(CC)c1ccc(N=Cc2c(O)n(CCC3=CCCCC3)c(=O)[nH]c2=O)cc1", "Potency": "3.66 µM (active)"}
{"smiles": "O=C1NC(=O)N(Cc2ccc(F)cc2)C(=O)/C1=C\\c1ccoc1", "max response": -24.2}
{"smiles": "CC(=O)OC1C2(CC3N4C(=O)C5(CO)SSC4(CC31O)C(=O)N5C)OC(C)C(C)(C)C2=O", "note": "(stereo not drawn)", "Potency": "6.27 µM (active)"}
{"smiles": "Cc1cccc(-n2c(/C=C/c3c(C)[nH]c4ccccc34)nc3ccccc3c2=O)c1", "Potency": "20.6 µM (active)"}
{"smiles": "O=C1NC(=O)N(c2ccc3c(c2)OCO3)C(=O)/C1=C/c1ccc(N2CCCCC2)o1", "Potency": "23.1 µM (active)"}
{"smiles": "CCCCNC(=O)/C(C#N)=c1\\s/c(=C\\c2ccccc2OC(F)F)c(=O)n1CCCOC", "Potency": "16.4 µM (active)"}
{"smiles": "CCCCn1c(O)c(C(=O)/C=C/c2c[nH]c3ccccc23)c(=O)[nH]c1=O", "Potency": "12.5 µM (active)"}
{"smiles": "CN1C(=O)C(=Cc2ccc(N3CCCCC3)o2)C(=O)N(C)C1=S", "Potency": "5.17 µM (active)"}
{"smiles": "CC/C(=N\\NC(=O)c1ccccc1O)c1c(O)n(Cc2ccccc2)c(=O)[nH]c1=O", "max response": -28.7}
{"smiles": "CN1C(=O)C(=Cc2ccc(N3CCOCC3)o2)C(=O)N(C)C1=O", "Potency": "18.4 µM (active)"}
{"smiles": "CC1=CC(=Cc2sc3ccccc3[n+]2C)C=C(C)O1", "Potency": "5.17 µM (active)"}
{"smiles": "CCN(CC)c1ccc(/C=C2\\C(=O)NC(=S)N(C)C2=O)o1", "Potency": "14 µM (active)"}
{"smiles": "O=C1NC(=S)SC1=Cc1ccc(N(CCCl)CCCl)cc1", "Potency": "14 µM (active)"}
{"smiles": "O=Cc1c(C(=O)O)n(Cc2ccc(Cl)cc2)c2ccccc12", "Potency": "20.6 µM (active)"}
{"smiles": "Cc1nn(Cc2ccccc2)c(C)c1C(=O)OCC(=O)Nc1ccccc1SCC#N", "Potency": "14 µM (active)"}
{"smiles": "COc1ccccc1-n1c(/C=C/c2ccc(O)cc2)nc2ccccc2c1=O", "max response": -0.327}
{"smiles": "O=c1c2ccccc2nc(/C=C/c2ccc([N+](=O)[O-])o2)n1-c1ccc(O)cc1", "Potency": "12.5 µM (active)"}
{"smiles": "Cc1cccc(CN2CCCC(C(=O)c3cccc(OC(C)C)c3)C2)n1", "note": "(stereo not drawn)", "max response": 3.61}
{"smiles": "O=C1NC(=O)N(Cc2ccc(F)cc2)C(=O)/C1=C\\C=C\\c1ccco1", "max response": -29.5}
{"smiles": "CC(C)CCCn1c(O)c(/C=C2/C=CC=N2)c(=O)[nH]c1=O", "Potency": "18.4 µM (active)"}
{"smiles": "CCS(=O)(=O)N1N=C(c2cccc(NS(C)(=O)=O)c2)CC1c1ccccc1", "note": "(stereo not drawn)", "Potency": "23.1 µM (active)"}
{"smiles": "CN1C(=O)C(=Cc2ccc(N3CCOCC3)o2)C(=O)N(C)C1=S", "Potency": "23.1 µM (active)"}
{"smiles": "O=c1[nH]c(=O)n(Cc2ccccc2Cl)c(O)c1/C=C1/C=CC=N1", "Potency": "9.2 µM (active)"}
{"smiles": "Cc1ccc(CNC(=O)c2ccccc2NC(=O)c2nsc3ccccc23)cc1", "Potency": "20.6 µM (active)"}
{"smiles": "CN1CCN(c2ccc(/C=C3\\C(=O)NC(=S)N(c4cccc(Br)c4)C3=O)o2)CC1", "Potency": "18.4 µM (active)"}
{"smiles": "COCCNC(=O)c1c(NC(=O)c2ccc(Br)o2)n(Cc2ccccc2)c2nc3ccccc3nc12", "max response": -6.71}
{"smiles": "CN1C(=O)/C(=C/c2ccc(N3CCCCCC3)o2)C(=O)NC1=S", "Potency": "12.5 µM (active)"}
{"smiles": "ClCCN(CCCl)c1ccc(C=Cc2ccncn2)cc1", "max response": -17}
{"smiles": "O=c1[nH]c(CN2CC=C(c3ccccc3)CC2)nc2scc(-c3ccccc3)c12", "Potency": "18.4 µM (active)"}
{"smiles": "CCN(CC)c1ccc(N=Cc2c(O)n(Cc3ccccc3)c(=O)[nH]c2=O)cc1", "Potency": "3.26 µM (active)"}
{"smiles": "Cc1cc(/C=C2\\C(=O)NC(=O)N(c3ccc(Br)cc3)C2=O)c(C)n1C", "max response": -6.73}
{"smiles": "Cc1cc(N2CCCC2)ccc1C=C(C#N)C#N", "Potency": "7.31 µM (active)"}
{"smiles": "Cc1ccc(/C=C2/C(=O)NC(=O)N(CCc3ccc(F)cc3)C2=O)s1", "max response": -13.3}
{"smiles": "COC(=O)C1=C(C)N(Cc2ccco2)C(=O)/C1=C\\c1ccc(N(C)C)cc1", "Potency": "13 µM (active)"}
{"smiles": "CN1/C(=C\\C=C2C(=O)NC(=O)NC2=O)C(C)(C)c2ccccc21", "max response": -9.38}
{"smiles": "CN(C)c1ccc(/C=C/C=C2/C(=O)NC(=O)N(c3ccccc3)C2=O)cc1", "Potency": "16.4 µM (active)"}
{"smiles": "CCC(C)N1C(=O)/C(=C\\c2ccc(N3CCCCCC3)cc2)C(=O)NC1=S", "note": "(stereo not drawn)", "max response": -14.3}
{"smiles": "CCCCCn1c(NC(=O)c2ccco2)c(C(=O)OCC)c2nc3ccccc3nc21", "Potency": "15.8 µM (active)"}
{"smiles": "CCN(CC)c1ccc(C=C2C(=O)N(C)C(=S)N(C)C2=O)o1", "Potency": "3.96 µM (active)"}
{"smiles": "O=C1NC(=O)N(c2ccc3c(c2)OCO3)C(=O)/C1=C\\c1ccc(N2CCCCC2)o1", "Potency": "18.4 µM (active)"}
{"smiles": "Cc1ccc(N2C(=O)NC(=O)/C(=C\\C=C\\c3ccco3)C2=O)cc1C", "max response": -16.6}
{"smiles": "O=c1nc(/C=C/c2ccc(Cl)cc2Cl)cc(C(F)(F)F)[nH]1", "max response": -25.1}
